Here are results for 109 compounds from PubChem BioAssay AID2551 (National Center for Advancing Translational Sciences (NCATS), 2010).

The whole screen tested about 310,000 compounds, of which about 17,000 (5.5%) were called active. A call without a number means that no potency is given here. Not shown: some 11% with an inconclusive outcome. This is one part of a sample in which actives are shown more often than they occur. The call rests on the fitted dose curve; in most records, active means well fitted inhibition curve with a large enough effect; inconclusive means small, poorly fitted or top-dose-only effect, or effect the other way; inactive means no such curve, though single readings can be large or run the other way.
Potency means the concentration at half of the fitted maximal effect.

The target in this test is Nuclear receptor ROR-gamma (Mus musculus) (UniProt P51450). In words: qHTS for inhibitors of ROR gamma transcriptional activity. Further: nearly all actives have a fitted effect of over 60% in size. The note with it: Drosophila S2 Gal4-RORgamma UAS-luciferase reporter, 20 h; series mostly up to 53.6 µM. The essentials: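 In this cell-based reporter format, copper sulfate (700 uM final) drives Gal4–ROR gamma fusion expression from a metallothionein promoter in Drosophila Schneider cells; compounds preincubated 1 hr, reporter read after 20 hr at ambient temperature.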
Sequence of Nuclear receptor ROR-gamma (Mus musculus) (P51450 whole entry, looked up, the tested form may be a part): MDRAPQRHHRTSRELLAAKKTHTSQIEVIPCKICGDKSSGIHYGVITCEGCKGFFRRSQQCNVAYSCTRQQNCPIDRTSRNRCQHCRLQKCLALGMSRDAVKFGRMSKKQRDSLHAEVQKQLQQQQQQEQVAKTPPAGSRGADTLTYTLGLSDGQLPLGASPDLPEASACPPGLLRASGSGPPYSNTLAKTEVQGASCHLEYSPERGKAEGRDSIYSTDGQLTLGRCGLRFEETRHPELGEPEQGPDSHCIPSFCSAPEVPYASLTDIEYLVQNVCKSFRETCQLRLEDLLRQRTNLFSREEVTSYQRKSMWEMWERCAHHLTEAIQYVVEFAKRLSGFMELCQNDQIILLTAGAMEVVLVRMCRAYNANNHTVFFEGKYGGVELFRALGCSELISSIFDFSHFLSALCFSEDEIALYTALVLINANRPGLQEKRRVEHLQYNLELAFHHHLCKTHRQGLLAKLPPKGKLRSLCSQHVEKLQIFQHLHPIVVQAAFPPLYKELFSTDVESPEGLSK
As to `COc1ccc(Cn2c(=S)[nH]c3cc(C(=O)NCCCN4CCOCC4)ccc3c2=O)cc1`, the Potency result is “inactive”.
Take `C/C(=N\NC(=S)NCc1ccccc1)c1ccc(Cl)cc1`: the Potency is 3.55 µM (active).
With `O=C(/C=C/c1ccc2c(c1)OCCO2)c1ccc(O)cc1`, the Potency was 1.26 µM (active).
Still for that read-out and setting: with `COc1ccc(C2c3[nH]c4ccccc4c3C[C@H]3C(=O)N(CC(C)C)CC(=O)N23)c(OC)c1` (some centres undefined) the entry was “inactive”.
The same measure, in the same setting: the value for `COc1ccc(C(=O)NC(=S)Nc2ccc(N3CCCC3)cc2)cc1OC` was 0.447 µM (active).
Same read-out and setting: with `COc1ccc(C/C(N)=N/OC(=O)c2ccco2)cc1OC` the entry was “inactive”; with `COc1ccccc1N1CCN(S(=O)(=O)CCNC(=O)c2ccc(OC(C)C)cc2)CC1`, “inactive”; with `COCCOC(=O)c1[nH]c2c(c1C)C(=O)CC(c1ccc(OC)cc1)C2` (centres undefined), “inactive”.
For the compound `Cc1ccc(NC(=O)c2cc3ccccc3o2)cc1`, the Potency entry is “inactive”.
The same measure, in the same setting: the value for `O=C(Nc1ccccc1)OCc1cc(-c2ccc(Cl)cc2)on1` was “inactive”; that for `CN1CCN(c2ccc(NC(=O)c3ccc4c(c3)[nH]c(=O)n4Cc3ccc(F)cc3)cc2)CC1` was “inactive”.
On the same count and under the same terms, with `Cn1c(C(=O)N2CCCC(C(=O)NCc3ccccc3)C2)cc2sccc21` (centres undefined) the entry was “inactive”; with `CCCCC(CC)CNC(=O)CCCCn1c(=O)[nH]c2ccsc2c1=O` (centres undefined), “inactive”.
With `Cc1cccnc1CCNC(=O)C1CCC(=O)N(Cc2cccc(F)c2)C1` (centres undefined), the Potency entry is “inactive”.
Take `O=S(=O)(c1ccc(F)cc1)N1CCN=C1SCc1cccc(F)c1`: the Potency entry is “inactive”.
Consider `O=C(c1ccc(OC2CCN(C/C=C/c3ccc(F)cc3)CC2)cc1)N1CCCCC1`, for which the Potency entry was “inactive”.
Still for that read-out and setting: with `O=C1CCC(C(=O)N2CCC(O)(c3ccccc3)CC2)CN1CCc1ccccc1` (centres undefined) the entry was “inactive”.
On the same count and under the same terms, with `C=CCC1(C#N)C(=S)NC(C)=C(C(=O)OCC)C1c1ccccc1` (centres undefined) the figure was 10 µM (active); with `COCCNc1nc(N)c([N+](=O)[O-])c(N2CCCCCC2)n1`, “inactive”; with `O=C(c1c(F)cccc1Cl)N1CCN(S(=O)(=O)c2ccc3c(c2)OCCCO3)CC1`, “inactive”.
On the same count and under the same terms, the value for `Cc1ccc(-c2csc(NC3OC(=O)c4ccccc43)n2)cc1` (centres undefined) was “inactive”; that for `COc1ccc(-n2cc(CN(C)Cc3n[nH]c(=O)[nH]3)c(-c3cccc(F)c3)n2)cc1` was “inactive”.
For `COc1ccc(CNC(=O)C(c2ccc(O)cc2)N(Cc2ccco2)C(=O)c2snc(C(N)=O)c2N)cc1` (centres undefined), the Potency entry was “inactive”.
For the compound `CN(C)CCSc1nc(N)c2c3c(sc2n1)COC(C)(C)C3`, the Potency entry is “inactive”.
Same read-out and setting: with `COCCNc1nc(-n2nc(C)cc2C)nc2sc3c(c12)CCCC3` the figure was 0.562 µM (active); with `Cc1n[nH]c(=O)n1-c1ccc(C(C)C)cc1`, “inactive”; with `CC(C(=O)Nc1ccc(O)c(C(=O)O)c1)N1C(=O)/C(=C/c2cccs2)SC1=S` (centres undefined), “inactive”.
With `COC(=O)c1cc(Cl)c(NC(=O)c2ccco2)cc1OC`, the Potency result is “inactive”.
The same measure, in the same setting: the value for `CCOC(=O)c1ccc(NC(=O)c2cc(=O)[nH]c3ccccc23)cc1` was “inactive”; that for `CC(NC(=S)NC1CCCCC1)C(c1ccccc1)N1CCOCC1` (centres undefined) was 5.01 µM (active).
Turning to `CCOc1ccc(S(=O)(=O)N2CCN=C2Cc2ccccc2)cc1C`, the Potency entry was “inactive”.
Still for that read-out and setting: with `CC(C)CC(=O)NC(=S)Nc1cc(C(=O)O)ccc1Cl` the entry was “inactive”.
The same measure, in the same setting: with `CCCc1nc2sc3c(c2c(=O)n1NC(=O)CCCl)CCCC3` the entry was “inactive”; with `O=C(NC(=S)Nc1ccc(Cl)c(C(=O)O)c1)c1cncc(Br)c1`, “inactive”.
Take `Cc1ccc(C(CNC(=O)Nc2cccc(C)c2)N2CCN(C)CC2)cc1` (centres undefined): the Potency entry was “inactive”.
The same measure, in the same setting: the value for `O=C(Cn1c(=O)sc2ccccc21)Nc1nc2c(s1)CCCC2` was “inactive”; that for `COc1ccc(C(=O)N/N=c2\oc3ccccc3cc2C(N)=O)cc1` was “inactive”.
Still for that read-out and setting: with `O=C(N/N=C/c1cccnc1)c1ccc(NC(=O)c2ccc(F)cc2)cc1` the entry was “inactive”; with `Cc1nc2ccccc2c(C)c1C(=O)c1ccc(F)cc1`, “inactive”; with `Cc1coc2c(O)cc3c(c12)OC1(N2CCCCC2)C(=O)NCCCC31` (centres undefined), 12.6 µM (active).
As to `O=C(c1ccc(Cl)cc1)N1N=C(c2ccccn2)CC1(O)C(F)(F)F` (centres undefined), the Potency is 1.41 µM (active).
On the same count and under the same terms, with `Cc1oc(-c2ccccc2F)nc1CS(=O)CC(=O)NCCN1CCCCC1C` (centres undefined) the entry was “inactive”; with `COc1ccccc1NC(=O)/C=C/C(N)=O`, 4.47 µM (active).
As to `CC(C)c1ccc(C2C(C(=O)c3ccco3)=C(O)C(=O)N2CC2CCCO2)cc1` (centres undefined), the Potency result was “inactive”.
On the same count and under the same terms, with `C=CCCN(Cc1ccccc1)S(=O)(=O)c1ccccc1Br` the entry was “inactive”; with `CCC1(CC)Cc2ccccc2-c2nc(CCl)[nH]c(=O)c21`, 11.2 µM (active).
`CCCC(O)(CCC)C(=O)NN(C(=O)CCl)c1cccc(C)c1`: the Potency was 15.8 µM (active).
With `CC1CC(C)CN(C(=O)C2CC(=O)N(c3ccc(F)cc3)C2)C1` (centres undefined), the Potency result is “inactive”.
For `O=C(CO/N=C/c1ccccc1O)NNC(=O)c1ccccc1Cl`, the Potency is 20 µM (active).
As for `COc1ccccc1CC(=O)NCCc1c[nH]c2ccccc12`, the Potency result was “inactive”.
In the case of `Cc1ccc(NC(=O)C2CCN(S(=O)(=O)c3ccc4c(c3)NC(=O)CO4)CC2)cc1C`, the Potency entry was “inactive”.
Regarding `NC(=O)c1cc2ccccc2o/c1=N/NC(=O)c1cccc(F)c1`, the Potency result was “inactive”.
In the case of `Cc1cc(C)cc(N(CC(=O)NC2CCCC2)C(=O)CCC(=O)Nc2cc(C)on2)c1`, the Potency entry is “inactive”.
The same measure, in the same setting: the value for `O=C(Nc1ccc(Cl)cn1)c1ccc2c(c1)OCCO2` was 8.91 µM (active); that for `CCOC(=O)c1cnc(-n2nc(C)cc2C)nc1NNc1cc(C)nc(-c2ccccc2)n1` was 0.1 µM (active); that for `COC(=O)c1ccc(COc2ccc(C#N)cc2)o1` was “inactive”.
Still for that read-out and setting: the value for `O=C(CCn1nnc2ccccc21)OCC(=O)c1ccc([N+](=O)[O-])cc1` was “inactive”; that for `Cn1c(-c2sccc2OCc2cccc(C(F)(F)F)c2)n[nH]c1=S` was 4.47 µM (active).
Same read-out and setting: with `COc1cccc(N2C(=O)CN(Cc3ccccc3)C2=S)c1` the entry was “inactive”.
With `COCCCC1CCN(C(=O)C2CCC(=O)N(C3CCCCCC3)C2)CC1` (centres undefined), the Potency entry is “inactive”.
Consider `COc1cccc(NC(=O)CN(C)C(=O)Cc2ccc(Cl)cc2Cl)c1`, for which the Potency result is “inactive”.
Regarding `CC1CN(C(=O)CCC(=O)NC2CCN(Cc3ccccc3)CC2)c2ccccc2O1` (centres undefined), the Potency result was “inactive”.
On the same count and under the same terms, the value for `CC(C)CC(=O)c1c[nH]c(C(=O)NCc2ccccc2)c1` was “inactive”; that for `COC(=O)c1c(C)[nH]c(C(=O)NCCc2ccc(S(N)(=O)=O)cc2)c1C` was “inactive”; that for `CN(C)CCCNC(=S)N1CCN(c2nc(-c3ccccc3)cs2)CC1` was “inactive”.
On the same count and under the same terms, the value for `O=C(c1cnc(Cl)c(Cl)c1)N1CCN(S(=O)(=O)c2ccc(F)cc2)CC1` was “inactive”.
In the case of `O=C(CN1CCCC1)Nc1sc2c(c1C(=O)Nc1ccccc1)CCCC2`, the Potency was 5.01 µM (active).
Still for that read-out and setting: with `O=C(CCCn1c(=O)[nH]c2cc(Cl)ccc2c1=O)NCCN1CCN(c2ccccc2)CC1` the entry was “inactive”; with `Clc1cccc(CN2COc3c(cc(Cl)c4cccnc34)C2)c1`, 0.562 µM (active).
As for `Cc1cc(NC(=O)[C@H](C)NC(=O)c2ccco2)ccc1Br`, the Potency entry is “inactive”.
On the same count and under the same terms, the value for `COc1ccc(/C=C2/C(=O)N(c3ccccc3)N=C2C)c(OC)c1` was “inactive”.
Same read-out and setting: with `O=C(COc1ccc2c3c(c(=O)oc2c1)CCCC3)NCC(O)c1ccccc1` (centres undefined) the entry was “inactive”.
Consider `COc1ccc(-c2csc(N3CCN(Cc4ccc5c(c4)OCO5)CC3)n2)cc1`, for which the Potency entry was “inactive”.
Same read-out and setting: with `Cc1ccc(C(=O)N2CC(=O)Nc3ccc(F)cc3C2c2ccc(F)cc2)cc1` (centres undefined) the entry was “inactive”; with `COc1cccc(NC(=O)N2CCC(NC(=O)C(Cc3cccc(C)c3)NC(C)=O)CC2)c1` (centres undefined), “inactive”; with `CCOC(=O)NN1C(=O)c2ccccc2NC1c1cccc(O)c1` (centres undefined), “inactive”.
The same measure, in the same setting: the value for `Cc1nc2ccc(S(=O)(=O)N(C)CC(=O)NC(C)c3ccccc3)cc2s1` (centres undefined) was “inactive”; that for `CCOC(=O)c1c(NC(=S)NC(=O)c2ccco2)sc2c1CCCC2` was 3.16 µM (active).
Consider `O=C(NC1CCC(O)CC1)c1ccccc1OCc1ccc(F)cc1` (centres undefined), for which the Potency entry is “inactive”.
The same measure, in the same setting: with `Cc1ccc(C(=O)N/N=C\c2cc(Br)c(Br)o2)cn1` the figure was 11.2 µM (active).
Same read-out and setting: the value for `Cc1cc(=O)cc(C)n1-c1ccc(Cl)c(Cl)c1` was “inactive”.
With `COC(=O)c1cc(NC(=O)c2ccco2)ccc1N1CCOCC1`, the Potency entry is “inactive”.
With `CCc1ccc(C(CNc2nc(C(F)(F)F)nc3ccccc23)N(C)C)cc1` (centres undefined), the Potency entry is “inactive”.
Same read-out and setting: with `Cc1ccc(S(=O)(=O)NNC(=O)Nc2cccc3ccccc23)cc1` the entry was “inactive”; with `O=C(O)CCC(=O)NCc1ccc2[nH]c3c(c2c1)CCCC3`, “inactive”.
Same read-out and setting: with `N#Cc1ccc(C(=O)Nc2cccc3cccnc23)c(F)c1` the entry was “inactive”.
With `O=C(Nc1nc2ccccc2s1)c1ccc2c(c1)OCO2`, the Potency was 7.94 µM (active).
Consider `NC(=O)CN1CCCC1c1ccc2c(c1)OCCO2` (centres undefined), for which the Potency result was “inactive”.
The same measure, in the same setting: the value for `O=C1CCC(C(=O)Nc2ccc(OC(F)F)cc2)N1` (centres undefined) was “inactive”; that for `CC(C)CC(=O)NC(=S)NCc1ccccc1` was 5.01 µM (active).
Same read-out and setting: the value for `CCOC(=O)c1c(C)[nH]c(C)c1S(=O)(=O)N(C)CC(=O)Nc1ccccc1C` was “inactive”; that for `COc1ccccc1NC(=O)C(C)OC(=O)CC1CCCC1` (centres undefined) was “inactive”.
As for `COc1ccc(C(=O)N2CCCC(C(=O)c3ccccc3OC)C2)cc1OC` (centres undefined), the Potency entry was “inactive”.
Same read-out and setting: with `Cc1ccnc2nc(C(=O)Nc3nnc(-c4ccccc4)o3)nn12` the figure was 11.2 µM (active); with `CCOC(=O)CSc1nnc(-c2ccncc2)o1`, “inactive”; with `CC(=O)Nc1ccc(S(=O)(=O)N(C)c2nc3ccccc3nc2Cl)cc1`, “inactive”.
Same read-out and setting: with `Cc1cccc(C(=O)Nc2nnc(Cc3c[nH]c4ccccc34)s2)c1` the entry was “inactive”.
On to `COc1cc(C(C(=O)NC2CCCC2)N(C(=O)c2ccco2)c2ccccc2C(C)=O)cc(OC)c1OC` (centres undefined), for which the Potency result was “inactive”.
For `COc1ccc(/C=N/OCc2ccccc2C#N)c(OC)c1`, the Potency result is “inactive”.
Turning to `COc1cc(OC)c(OC)cc1CN1CCN(C(=O)c2cccc3ccccc23)CC1`, the Potency result is “inactive”.
`Cc1ccc(C)c(C(=O)N2CCC(n3nccc3NC(=O)C3CC3)CC2)c1`: the Potency entry was “inactive”.
For `O=S(=O)(Cc1cc(Cl)nc(-c2cccnc2)n1)c1ccccc1`, the Potency result is “inactive”.
`NC(=O)c1c(NC(=O)c2ccccc2)sc2c1CCCC2`: the Potency result is “inactive”.
Regarding `COc1ccc(/C=C/NC(=O)c2ccc(OC)cc2)cc1`, the activity change, negative = inhibition is -26.7% [at 10 µM] (inactive).
Turning to `C/C(=N\OCC(=O)O)c1ccc(Cl)cc1`, the Potency result was “inactive”.
Take `Cc1ccc(F)cc1NC(=O)c1ccc2c(c1)OCO2`: the Potency entry is “inactive”.
Same read-out and setting: the value for `Cc1ccc(-n2nc3c(c2NC(=O)c2ccc4c(c2)OCO4)CSC3)c(C)c1` was “inactive”.
Take `Cc1cccc(NC(=S)Nc2ccc(Br)cc2)c1`: the Potency is 7.08 µM (active).
The same measure, in the same setting: the value for `O=C(CCN1C(=O)[C@H]2CC=CC[C@H]2C1=O)NCc1nc(-c2ccccc2)no1` was “inactive”.
